Experimental data: PubChem BioAssay AID1851 (National Center for Advancing Translational Sciences (NCATS), 2009)
In all, about 16,000 compounds went through this assay and about 5,700 (36%) were called active. Inconclusive results (about 24%) are left out. Calls come from the whole dose curve; as a rule, active = well fitted curve in the direction sought with a large enough effect; inconclusive = small, poorly fitted or top-dose-only effect, or effect the other way; inactive = no such curve, though single readings can be large or run the other way. The list shows a part of the results.

Target: Cytochrome P450 1A2 (Homo sapiens) (UniProt P05177)
Sequence (P05177 whole entry, looked up): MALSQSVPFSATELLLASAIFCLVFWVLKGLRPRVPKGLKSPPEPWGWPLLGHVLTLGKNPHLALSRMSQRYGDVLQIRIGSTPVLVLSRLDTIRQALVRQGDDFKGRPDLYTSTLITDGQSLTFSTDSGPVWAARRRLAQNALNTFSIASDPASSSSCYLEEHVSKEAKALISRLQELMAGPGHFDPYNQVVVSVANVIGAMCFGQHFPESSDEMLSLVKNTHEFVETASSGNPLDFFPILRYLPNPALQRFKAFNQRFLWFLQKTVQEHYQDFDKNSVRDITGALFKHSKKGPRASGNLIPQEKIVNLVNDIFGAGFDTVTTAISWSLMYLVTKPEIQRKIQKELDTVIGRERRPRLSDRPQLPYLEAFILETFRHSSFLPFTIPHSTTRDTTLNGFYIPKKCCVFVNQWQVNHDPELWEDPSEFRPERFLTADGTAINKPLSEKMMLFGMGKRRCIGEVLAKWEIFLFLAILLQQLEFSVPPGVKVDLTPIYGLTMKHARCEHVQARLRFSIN
Assay: Cytochrome panel assay with activity outcomes
Conditions: recombinant CYP, pro-luciferin dealkylation, luminescence, p450-cyp1a2; series mostly up to 57.1 µM
% is set by controls: 0 for no effect and ±100 for the full control effect.

Row | SMILES | AC50 | activity, negative = inhibition
1 | COc1ccc(-c2nc3c([nH]2)c(=O)n(C)c(=O)n3C)c(OC)c1 | 2 µM (active) | 
2 | CC[n+]1c(P(=O)([O-])c2ccccc2)[nH]c2ccccc21 | inactive | 
3 | CC(=O)O[C@H]1C2=CO[C@H](C)[C@H]3[C@H]4C5=C([C@H](O)[C@H]6O[C@@H]6C5=O)[C@H](O[C@H]4C)[C@@]23C(=O)[C@H]2O[C@@H]21 |  | -0.486% [at 11.4 µM] (inactive)
4 | CCCCn1c(SCC(N)=O)nc2ccc(N3CCOCC3)cc2c1=O | 4.47 µM (active) | 
5 | O=C(Nc1ccccc1C(=O)NCCc1ccccc1)c1ccco1 | 5.01 µM (active) | 
6 | CCCCOc1ccc(C(=O)CCN2CCCCC2)cc1 | 3.16 µM (active) | 
7 | COc1nc(Oc2ccc(/C=N/O)cc2)nc(N(C)C)n1 | 0.447 µM (active) | 
8 | Cc1ccc(S(=O)(=O)ON=C2CCN(S(=O)(=O)c3ccccc3)CC2)cc1 | inactive | 
9 | O=C(CN(c1ccccc1)S(=O)(=O)c1ccccc1)NCCSCc1ccco1 | inactive | 
10 | CCOC(=O)CSc1cc(C(F)(F)F)nc(-c2ccccn2)n1 | 2.24 µM (active) | 
11 | NC[C@@H]1O[C@H](C23CC4CC(CC(C4)C2)C3)Cc2c1ccc(O)c2O | inactive | 
12 | CCCn1nc2cc(C(=O)NCCc3ccc(C)cc3)ccc2c1OCC | inactive | 
13 | COc1ccccc1CNC(=O)C/C(C)=N/NC(=O)Cc1ccccc1 | inactive | 
14 | COC(=O)c1[nH]c2ccc(Br)cc2c1NC(=O)CN1CCN(C2CCCCC2)CC1 | 12.6 µM (active) | 
15 | CS(=O)(=O)N1CCC2(CCN(C(=O)Nc3cccc(F)c3)CC2)CC1 | inactive | 
16 | CC1CCCN(CC(O)COCC2COc3ccccc3O2)C1 (stereo not drawn) | inactive | 
17 | C=CCOc1cccc(CNn2cn[nH]c2=S)c1 | 3.16 µM (active) | 
18 | COC(=O)N1CCC2(CC1)CN(c1cccc(-c3ccccc3)c1)C2 | inactive | 
19 | COc1cccc(N(CC(=O)Nc2cccc(C(C)=O)c2)S(C)(=O)=O)c1 | inactive | 
20 | CCOC(=O)c1oc2ccccc2c1NC(=O)c1ccc2c(c1)OCO2 | 1 µM (active) | 
21 | Cc1noc(C)c1C(=O)N1CCC2(CCCN(C(c3ccccc3)c3ccccc3)C2)CC1 | inactive | 
22 | CCS(=O)(=O)c1ccc2oc(Nc3cc(C)cc(C)c3)nc2c1 | 5.01 µM (active) | 
23 | Clc1ccc(COc2ccccn2)cc1Cl | inactive | 
24 | CC(=O)OC[C@@H]1O[C@@H](O/N=C2/C[C@@H](O)[C@@H](O)[C@@H]3[C@H]4C(=O)N(c5ccc(F)cc5F)C(=O)[C@@H]4CC[C@@H]23)[C@H](OC(C)=O)[C@H](OC(C)=O)[C@@H]1OC(C)=O |  | 2.88% [at 11.4 µM] (inactive)

Row | SMILES | AC50 | activity, negative = inhibition
25 | CNC(=S)NNC(=O)c1sccc1OCc1ccc(C)cc1 | 5.01 µM (active) | 
26 | CC(C)NC(=O)N1CCC2(CC1)CCN(C(=O)c1cnccn1)CC2 | inactive | 
27 | O=[N+]([O-])c1cccc(/C=N/Nc2cc(Cl)nc(-c3ccccc3)n2)c1 | 1.26 µM (active) | 
28 | O=C(CNC(=O)c1ccccn1)N/N=C/c1ccccc1 | 4.47 µM (active) | 
29 | Cc1noc(C)c1C(=O)N1CCC2(CC1)CCN(c1ccncc1)CC2 | inactive | 
30 | Cc1noc(C)c1C(=O)N1CCC2(CCCN(Cc3nccs3)C2)CC1 | inactive | 
31 | C=CCNC(=O)C1CCN(S(=O)(=O)CC)CC1 | inactive | 
32 | Oc1cc(O)cc(/C=C\c2ccc(O)c(O)c2)c1 | 5.01 µM (active) | 
33 | O=C1[C@@H]2[C@H]3[C@H](O)[C@H](O)C/C(=N/OCc4ccccc4)[C@@H]3CC[C@H]2C(=O)N1c1ccc(F)cc1F |  | 4.37% [at 11.4 µM] (inactive)
34 | Cc1cc(C)c(-c2noc(C(=O)OC(C)(C)C)c2C(=O)OC(C)(C)C)c(C)c1 | inactive | 
35 | Cc1ccc(S(=O)(=O)c2nc(S(=O)(=O)c3ccc(C)cc3)c(NCc3ccco3)s2)cc1 | inactive | 
36 | CN(C)CCCNc1ncnc2nc[nH]c12 |  | -16.6% [at 11.4 µM] (inactive)
37 | O=C(NNS(=O)(=O)c1ccc(Cl)cc1)NC1CCCCC1 | inactive | 
38 | O=[N+]([O-])c1cc(/C=N/O)ccc1SCc1ccccc1 | 0.891 µM (active) | 
39 | COc1cccc(Cn2c(=O)c(-c3cc(F)cc(F)c3)nc3cnc(N4CCN(C)CC4)nc32)c1 | inactive | 
40 | N[C@@H](Cc1cc(CP(=O)(O)O)cc(-c2ccccc2Cl)c1)C(=O)O | inactive | 
41 | Cc1cc(C)c(Cn2cnc(-c3ccc([N+](=O)[O-])cc3)c2)c(C)c1 | 15.8 µM (active) | 
42 | O=C1NC(c2ccccc2)=NC1(NS(=O)(=O)c1ccccc1)C(F)(F)F (stereo not drawn) | inactive | 
43 | Cc1ccc(OCCNC(=O)c2cncc(Br)c2)cc1C | 14.1 µM (active) | 
44 | CNc1ccnc(-c2c(C)noc2C)n1 | 1.26 µM (active) | 
45 | O=S(=O)(/N=C(/Nc1ccccn1)c1ccccc1)c1ccc(Cl)cc1 | 14.1 µM (active) | 
46 | CN(C)c1ccc(-c2ccc3ncnc(NC4CC4)c3c2)cc1 | 0.2 µM (active) | 
47 | Cc1cccc(C(=O)NN(C)c2nc(-c3ccccc3)nnc2C(F)(F)F)c1 | inactive | 
48 | O=C(CN1CCCCC1)Nc1nnc(-c2ccc([N+](=O)[O-])cc2)s1 | inactive | 

Row | SMILES | AC50 | activity, negative = inhibition
49 | Cc1scc2c1N(C(=O)CN1CCN(C)CC1)c1ccccc1NC2=O | inactive | 
50 | Cc1cccc(C(=O)Nc2nnc(-c3ccc(C(C)(C)C)cc3)s2)c1 | inactive | 
51 | Cc1sc(N)c(C(=O)c2cccc(C(F)(F)F)c2)c1C | 15.8 µM (active) | 
52 | N#C/C(=C/c1cccc(C(F)(F)F)c1)c1nc(CCN2C(=O)c3ccccc3C2=O)cs1 | 12.6 µM (active) | 
53 | COc1ccc(Cc2n[nH]c(=O)c3ccccc23)cc1OC | inactive | 
54 | COC(=O)c1cc(C#N)c(Oc2ccc(OC)cc2)nc1C | 4.47 µM (active) | 
55 | CCn1c(CCCc2nc3c([nH]2)c(=O)n(C)c(=O)n3C)nc2c1c(=O)n(C)c(=O)n2C |  | -16.7% [at 2.29 µM] (inactive)
56 | O=C(NCC1CCCO1)c1ccc(CS(=O)(=O)Cc2ccc(F)cc2)o1 (stereo not drawn) | inactive | 
57 | O=C1NCC2=C1C(c1ccc(Br)cc1)Nc1ccccc1N2 (stereo not drawn) | 17.8 µM (active) | 
58 | COc1ccc2oc(=O)c(C(=O)Oc3ccc(NC(C)=O)cc3)cc2c1 | inactive | 
59 | COc1cccc(-c2nccc(NCc3ccccc3OC)n2)c1 | 1.26 µM (active) | 
60 | COCCn1c(=O)c(-c2ccc(Cl)cc2)nc2cnc(OC)nc21 | 0.398 µM (active) | 
61 | Nc1ccc(S(=O)(=O)NC(=O)c2ccccc2)cc1 | inactive | 
62 | COc1ccccc1CN1CC[C@@]2(CCCN(C(C)=O)C2)C1 | inactive | 
63 | Cc1c(Cl)cnc(NC(=O)COC(=O)CCS(=O)(=O)c2ccccc2)c1Cl | 11.2 µM (active) | 
64 | C[C@H]1[C@@H](O)[C@@H](C)\C=C/C=C\C=C/C=C\C=C/C=C\C=C/[C@@H](O[C@H]2O[C@@H](C)[C@@H](O)[C@@H](N)[C@@H]2O)C[C@@H]2O[C@](O)(C[C@@H](O)C[C@@H](O)[C@@H](O)CC[C@@H](O)C[C@@H](O)CC(=O)O[C@H]1C)C[C@@H](O)[C@H]2C(=O)O (stereo in doubt) | inactive | 
65 | Cc1ccc(CCNC(=O)C2CC(c3ccccc3[N+](=O)[O-])=NO2)cc1 (stereo not drawn) | 6.31 µM (active) | 
66 | O=C(O)c1cc(-c2ccc(-c3ccc(-c4cc(C(=O)O)c5cc(Cl)ccc5n4)cc3)cc2)nc2ccc(Cl)cc12 |  | -18.1% [at 2.29 µM] (inactive)
67 | CC(/C=C/c1ccco1)=N/NC(=O)c1ccccc1Cl | 17.8 µM (active) | 
68 | Cc1nc2cnc(Nc3ccccc3)nc2n(Cc2cccs2)c1=O | 1.58 µM (active) | 
69 | COc1ccc2[nH]cc(CCNc3ccnc(-c4ccc(N(C)C)cc4)n3)c2c1 | 0.631 µM (active) | 
70 | CCOC(=O)C1=NO[C@@]2(C=C(Br)C3(OCCCO3)[C@H]3O[C@H]32)C1 |  | 1.82% [at 11.4 µM] (inactive)
71 | Cc1cccc(NC(=O)CSc2nc3nc(C)cc(C)c3c(=O)[nH]2)c1 | 2 µM (active) | 
72 | Cn1cccc1C(=O)N1CCC2(CC1)CN(Cc1ccc(C#N)cc1)C2 | inactive | 

Row | SMILES | AC50 | activity, negative = inhibition
73 | O=C(/C=C\c1ccc2c(c1)OCO2)c1ccc(F)cc1 |  | -4.56% [at 11.4 µM] (inactive)
74 | Clc1ccc2c(c1)C(c1cccs1)=NNC(c1cccnc1)=N2 | 3.16 µM (active) | 
75 | CN1CCCC2(CCN(C(=O)c3cnccn3)CC2)C1 | inactive | 
76 | Cc1cc(C)n(C(=O)c2cc3c(s2)CCCC3)n1 | 0.282 µM (active) | 
77 | COc1ccccc1CN1CC2(CCN(S(=O)(=O)c3ccccc3)CC2)C1 | inactive | 
78 | N[C@H](C(=O)O)[C@@H]1C[C@@H]1C(=O)O | inactive | 
79 | NC(=O)NC(=O)[C@H]1CCCC[C@@H]1C(=O)O |  | -6.09% [at 11.4 µM] (inactive)
80 | CC/C(=N/Nc1ccccc1)c1cnnc(SC)n1 | 10 µM (active) | 
81 | OC(COCC1COc2ccccc2O1)CN1CCN(c2ccccc2F)CC1 (stereo not drawn) | inactive | 
82 | CCOC(=O)CSC1=C(C#N)C(c2sccc2C)CC(=O)N1 (stereo not drawn) | 20 µM (active) | 
83 | Cc1cccc(C(=O)N2CCN(c3ccc([N+](=O)[O-])c(NCc4ccco4)c3)CC2)c1 | inactive | 
84 | O=C(O)c1ccc(C(=O)Nc2cccc3ccccc23)c(C(=O)O)c1 |  | -6.15% [at 2.29 µM] (inactive)
85 | CCC1(O)c2ccccc2-c2ncccc21 (stereo not drawn) | 14.1 µM (active) | 
86 | O=C(O)c1ccc([N+](=O)[O-])c(P(=O)(O)O)c1 |  | -9.8% [at 11.4 µM] (inactive)
87 | COc1cccc([C@H](O)Cn2cc(-c3ccc(CON=C(C)C)cc3)nn2)c1 |  | -9.27% [at 11.4 µM] (inactive)
88 | COc1ccc2nc(NC(=O)CSc3nnc(C)s3)sc2c1 | 2.82 µM (active) | 
89 | C[N+](C)(C)c1ccc([C@H](N)C(=O)O)cc1 |  | -19.7% [at 11.4 µM] (inactive)
90 | CN(C(=S)NC(=O)c1ccccc1Br)C1CCCCC1 | 14.1 µM (active) | 
91 | Cc1ccc(N2CC(C(=O)Nc3cc(C)on3)CC2=O)cc1 (stereo not drawn) | inactive | 
92 | Cc1cc(Cc2cc(Cc3cc(C)cc(C(C)(C)C)c3O)c(C)cc2C)c(O)c(C(C)(C)C)c1 |  | -17.1% [at 2.29 µM] (inactive)
93 | O=C(OCc1cccc(F)c1)c1ccc2c(c1)-c1ccccc1C2=O | 3.55 µM (active) | 
